Reference: PubChem BioAssay (Tox21)
Inconclusive results are not listed. Where a call stands in place of a potency, no number is given. The source made the active and inactive calls. Calls come from the whole dose curve; as a rule, active = well fitted curve in the direction sought with a large enough effect in the repeat runs; inconclusive = weak or mixed curves; inactive = no such curve, though single readings can be large; an effect the other way counts as inactive or inconclusive.

Assay: qHTS assay to identify small molecule antagonists of the retinoic acid receptor (RAR) signaling pathway (AID 1159552; note: nearly all actives have a fitted effect of over 50% in size; note: potency is the fitted concentration of half-maximal effect)
Conditions: C3RL4 RARE luciferase reporter, retinol-stimulated, 6 h; series mostly up to 92.4 µM
Procedure, shortened: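 Luminescence from a RARE luciferase reporter in C3RL4 cells served as read-out. Cells received compounds together with 1 uM final retinol and incubated 6 hr at 37 C before detection reagent was added for 30 min at room temperature.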
In the case of `CCOc1ccc(Cc2nccc3cc(OCC)c(OCC)cc23)cc1OCC`, the Potency is reported as “inactive”. With `O=c1cc(-c2ccccc2)oc2cc(O)cc(O)c12` the Potency was “inactive”. In the case of `CCC(C)(C)OC`, the Potency is reported as “inactive”. In the case of `O=C1c2ccccc2C(=O)C1c1ccc(Br)cc1`, the Potency is reported as “inactive”. In the case of `COC(=O)c1nc(Cl)c(Cl)nc1N`, the Potency is reported as 11.9 µM (active). With `Cc1cccc(O)c1N` the Potency was “inactive”. In the case of `OCCN1CCN(CCCN2c3ccccc3Sc3ccc(Cl)cc32)CC1`, the Potency is reported as 29.8 µM (active). In the case of `c1csc(SSc2cccs2)c1`, the Potency is reported as 9.69 µM (active). With `CN1C(=O)c2ccccc2C1=O` the Potency was “inactive”. In the case of `CCOc1cccc(-n2cc(C(=O)N3CCN(c4cc(C(=O)O)c5ccccc5c4)CC3)nc2-c2ccc(C)cc2)c1`, the Potency is reported as “inactive”. For `CCCCCCNC(=O)n1cc(F)c(=O)[nH]c1=O`, the Potency was “inactive”. For `Cc1ccc(Cl)c(Nc2ccccc2C(=O)O)c1Cl`, the Potency was “inactive”. For `CCc1ccccc1`, the Potency was “inactive”. With `CC(=O)OCC[N+](C)(C)C` the Potency was “inactive”. With `CC1(C)[C@@H](OC(=O)CCC(=O)O)CC[C@]2(C)[C@H]3C(=O)C=C4[C@@H]5C[C@@](C)(C(=O)O)CC[C@]5(C)CC[C@@]4(C)[C@]3(C)CC[C@@H]12` the Potency was “inactive”. In the case of `CC(C)c1nc(CN(C)C(=O)N[C@H](C(=O)N[C@@H](Cc2ccccc2)C[C@H](O)[C@H](Cc2ccccc2)NC(=O)OCc2cncs2)C(C)C)cs1`, the Potency is reported as “inactive”. In the case of `O=C1c2ccccc2C(=O)N1CCc1noc(-c2ccc(CN3CCCCCC3)s2)n1`, the Potency is reported as “inactive”. In the case of `CC(=O)NC1(c2cccc(F)c2)CCN(CC[C@@]2(c3ccc(Cl)c(Cl)c3)CN(c3ccccc3)C(=O)CO2)CC1`, the Potency is reported as 43.4 µM (active). In the case of `OC[C@H]1O[C@@H](n2cnc3c(=S)nc[nH]c32)[C@H](O)[C@@H]1O`, the Potency is reported as “inactive”. With `CC1=Nc2ccc3ccccc3c2C1(C)C` the Potency was “inactive”. For `Cc1ccc2c(Br)cc(Br)c(O)c2n1`, the Potency was “inactive”. For `CCCCC(CC)COP(=O)(O)O` (centres undefined), the Potency was “inactive”. For `COc1cc(C(=O)NC2CCN(C)CC2)ccc1Nc1ncc2c(n1)N(C1CCCC1)CC(F)(F)C(=O)N2C`, the Potency was 2.5 µM (active). In the case of `CC(C)C[C@H](NC(=O)[C@H](CCc1ccccc1)NC(=O)CN1CCOCC1)C(=O)N[C@@H](Cc1ccccc1)C(=O)N[C@@H](CC(C)C)C(=O)[C@@]1(C)CO1`, the Potency is reported as “inactive”.

Assay: qHTS assay to identify small molecule agonists of the retinoic acid receptor (RAR) signaling pathway (AID 1159553); note: potency is the fitted concentration of half-maximal effect
Conditions: C3RL4 RARE luciferase reporter, agonist, 6 h; activation: at 73.3 µM (top of the series)
Procedure, shortened: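 Luminescence was measured 30 min after luciferase reagent addition at room temperature. Before that, C3RL4 reporter cells (1,000 per well, plated overnight) were treated with compound for 6 hr at 37 C and 5% CO2.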
With `CCOc1ccc(Cc2nccc3cc(OCC)c(OCC)cc23)cc1OCC` the Potency was “inactive”. For `O=c1cc(-c2ccccc2)oc2cc(O)cc(O)c12`, the Potency was 0.969 µM (active). With `CCC(C)(C)OC` the Potency was “inactive”. For `O=C1c2ccccc2C(=O)C1c1ccc(Br)cc1`, the Potency was “inactive”. With `COc1cc(N)c(Cl)cc1C(=O)NC1CCN(CCCOc2ccc(F)cc2)CC1OC` (centres undefined) the Potency was “inactive”. With `Cc1cccc(O)c1N` the Potency was “inactive”. For `CC(C)=CCC/C(C)=C/CC/C(C)=C/C(=O)OCC(=O)[C@@]1(O)CC[C@H]2[C@@H]3CCC4=CC(=O)C=C[C@]4(C)[C@H]3[C@@H](O)C[C@@]21C`, the Potency was “inactive”. In the case of `O=C(O)CCc1nc(-c2ccccc2)c(-c2ccccc2)o1`, the Potency is reported as “inactive”. With `CN1C(=O)c2ccccc2C1=O` the Potency was “inactive”. In the case of `CN1CCCC(n2nc(Cc3ccc(Cl)cc3)c3ccccc3c2=O)CC1` (centres undefined), the Potency is reported as “inactive”. For `CCOc1cccc(-n2cc(C(=O)N3CCN(c4cc(C(=O)O)c5ccccc5c4)CC3)nc2-c2ccc(C)cc2)c1`, the Potency was “inactive”. For `CCCCCCNC(=O)n1cc(F)c(=O)[nH]c1=O`, the Potency was “inactive”. In the case of `O=C1c2ccccc2C(=O)c2c(O)c(O)cc(O)c21`, the Potency is reported as “inactive”. For `CCOC(=O)c1ccccc1C(=C1C=C(Br)C(=O)C(Br)=C1)c1cc(Br)c(O)c(Br)c1`, the Potency was “inactive”. In the case of `Cc1ccc(Cl)c(Nc2ccccc2C(=O)O)c1Cl`, the Potency is reported as “inactive”. In the case of `CCc1ccccc1`, the Potency is reported as “inactive”. With `CC(=O)OCC[N+](C)(C)C` the Potency was “inactive”. In the case of `CC1CC(OC(=O)C(O)c2ccccc2)CC(C)(C)N1C` (centres undefined), the Potency is reported as “inactive”. In the case of `CCCCC(CC)CN` (centres undefined), the Potency is reported as “inactive”. In the case of `CC1(C)[C@@H](OC(=O)CCC(=O)O)CC[C@]2(C)[C@H]3C(=O)C=C4[C@@H]5C[C@@](C)(C(=O)O)CC[C@]5(C)CC[C@@]4(C)[C@]3(C)CC[C@@H]12`, the Potency is reported as “inactive”. In the case of `CC(C)c1nc(CN(C)C(=O)N[C@H](C(=O)N[C@@H](Cc2ccccc2)C[C@H](O)[C@H](Cc2ccccc2)NC(=O)OCc2cncs2)C(C)C)cs1`, the Potency is reported as “inactive”. In the case of `O=C1c2ccccc2C(=O)N1CCc1noc(-c2ccc(CN3CCCCCC3)s2)n1`, the Potency is reported as “inactive”. For `COC(=O)CS`, the Potency was “inactive”. For `CC(=O)NC1(c2cccc(F)c2)CCN(CC[C@@]2(c3ccc(Cl)c(Cl)c3)CN(c3ccccc3)C(=O)CO2)CC1`, the Potency was “inactive”. With `Cc1ccc2c(Br)cc(Br)c(O)c2n1` the Potency was “inactive”. For `CCCCC(CC)COP(=O)(O)O` (centres undefined), the Potency was “inactive”. For `CC(C)C=O`, the Potency was “inactive”. For `CC(C)C[C@H](NC(=O)[C@H](CCc1ccccc1)NC(=O)CN1CCOCC1)C(=O)N[C@@H](Cc1ccccc1)C(=O)N[C@@H](CC(C)C)C(=O)[C@@]1(C)CO1`, the Potency was 0.0473 µM (active).

Assay: qHTS assay to identify small molecule antagonists of the estrogen related receptor (ERR) signaling pathway - cell viability counter screen (AID 1224818);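 note: viability measured after 17.5 h of compound exposure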
Conditions: ERR reporter cell line viability counter screen; series mostly up to 46.1 µM
Procedure, shortened: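 Cytotoxicity counter screen: fluorescence from CellTiter-Fluor, added after 17.5 h compound exposure at 37 C and read 30 min later. ERR cell line seeded at 2,000 cells/well, preincubated 6 h before dosing.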
With `OCCN1CCN(CCCN2c3ccccc3Sc3ccc(Cl)cc32)CC1` the outcome was “inactive”. For `O=C(O)CCc1nc(-c2ccccc2)c(-c2ccccc2)o1`, the outcome was “inactive”. For `CN1C(=O)c2ccccc2C1=O`, the outcome was “inactive”. For `O=C(CCc1ccc(O)cc1)c1c(O)cc(O)cc1O`, the outcome was “inactive”. For `Cc1ccc(Cl)c(Nc2ccccc2C(=O)O)c1Cl`, the outcome was “inactive”. With `CC(C)COCC(CN(Cc1ccccc1)c1ccccc1)N1CCCC1` (centres undefined) the outcome was “inactive”. For `C[C@H]1c2cccc(O)c2C(O)=C2C(=O)[C@]3(O)C(O)=C(C(N)=O)C(=O)[C@@H](N(C)C)[C@@H]3[C@@H](O)[C@@H]21`, the outcome was “inactive”.
